A selection: hits, their analogues and other compounds. The true share with any hit is near 21%.
CYP2C19 activ: human CYP2C19 activators, primary screen, biochemical, luminescence; recombinant CYP2C19, luciferin-H EGE luminescence; hits give high values; 0 = fully inhibited enzyme, 1 = untreated enzyme; activation factor at 5 µM; 96,000 tested, under 10 active;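 active = activation factor of at least 2 at 5 µM in the primary screen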
Target sequence (P33261 whole entry, looked up): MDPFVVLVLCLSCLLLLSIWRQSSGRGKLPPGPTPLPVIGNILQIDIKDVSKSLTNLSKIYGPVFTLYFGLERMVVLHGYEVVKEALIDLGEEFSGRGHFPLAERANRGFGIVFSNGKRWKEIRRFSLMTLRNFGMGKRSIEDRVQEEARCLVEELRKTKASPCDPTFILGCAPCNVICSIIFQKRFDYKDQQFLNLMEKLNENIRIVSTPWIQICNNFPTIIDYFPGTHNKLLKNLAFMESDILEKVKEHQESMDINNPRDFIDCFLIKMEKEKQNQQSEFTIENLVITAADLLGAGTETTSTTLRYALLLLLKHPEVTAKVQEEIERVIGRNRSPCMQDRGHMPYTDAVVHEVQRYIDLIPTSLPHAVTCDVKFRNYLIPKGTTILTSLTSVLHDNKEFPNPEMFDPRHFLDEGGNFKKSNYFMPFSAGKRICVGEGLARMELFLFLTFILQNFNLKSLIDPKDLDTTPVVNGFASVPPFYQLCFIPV
CYP2C9 act: human CYP2C9 activators, primary screen, biochemical, luminescence; Cytochrome P450 2C9 (Homo sapiens), P11712; recombinant CYP2C9, luciferin-H conversion; hits give high values; factor 1 = untreated enzyme, 0 = blocked; activation factor at 5 µM; actives 1.4% (n = 96,000); AID 1024, 2008;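 active = activation factor of 2 or more for CYP2C9 at a 5 µM dose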
MRP1 act: H69AR viability gain despite doxorubicin, primary screen, MRP-1 activator project, H69AR cells, CellTiter-Glo. viability rescue. actives 0.61% (n = 140,000). viability increase, % at 10 µM. AID 799, 2007;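 active = viability gain under doxorubicin at or above a set limit, the compound median plus 3 SD, cut at about 4.7% in these data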;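 also: MRP-1 overexpressing cells given doxorubicin 25 µM after compound pretreatment; 18-22 h compound pretreatment then 72 h with doxorubicin before readout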
CYP2C19 inhib: blockers of cytochrome P450 2C19 activity – biochemical, luminescence, ADME assay, primary screen | P33261 | inhibition, % at 5 µM | CYP2C19 Supersomes, luciferin-H EGE luminescence, 30 min | actives 21% (n = 96,000);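 active = CYP2C19 inhibition above a set limit at 5 µM in the primary screen, cut at about 50% in these data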
MRP reversal: reversal of MRP1-mediated doxorubicin resistance, primary screen, H69AR cells, doxorubicin co-treatment | H69AR cells + 2 uM doxorubicin, CellTiter-Glo, 72 h | differential viability (reversal), % at 10 µM | actives 0.04% (n = 85,000);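 active = viability drop by adding the cancer drug above about 55%, with treated viability meeting a 40% cutoff, limit read from the data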;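 also: larger differential means the compound sensitizes cells more to doxorubicin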
CYP2C9 inhib: blockers of cytochrome P450 2C9 activity – biochemical, luminescence, ADME assay, primary screen; P11712; CYP2C9 Supersomes, luciferin-H conversion; inhibition, % at 5 µM; actives 20% (n = 96,000);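 active = blocking of liver enzyme CYP2C9 beyond about 50% at 5 µM, limit read from the data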
Each line names hits and unclear results; the compound was inactive in the other large screens.

COc1ccc(Cc2nnn(CC(=O)O)n2)cc1	none
CCOc1ccc(NC(=O)c2cc3c(=O)n(C)c4ccccc4c3n2C)cc1	CYP2C9 inhib 84
Cc1cccc2sc(NC(=O)CN(C)S(=O)(=O)c3cccs3)nc12	CYP2C19 inhib 94, CYP2C9 inhib 59
CC1(C)Cc2cccc(OCC(=O)N3CCN(S(=O)(=O)c4ccccc4)CC3)c2O1	none
CCOC(=O)C1CCCN(C(=O)c2ccc(C)c([N+](=O)[O-])c2)C1 (stereo unspecified)	none (no result: CYP2C19 activ, CYP2C9 act, CYP2C19 inhib, MRP reversal, CYP2C9 inhib)
O=S(CCc1ccncc1)Cc1ccccc1 (stereo unspecified)	CYP2C19 inhib 85, CYP2C9 inhib 53
COc1ccc(COc2ccsc2C(=O)Nc2ccc(Cl)c(Cl)c2)cc1	CYP2C9 inhib 55.4 (no result: MRP reversal)
CN1CCN(Cc2c(C#N)c3ccccc3n2C)CC1	none
CC(C)NC(=O)c1ccc(COCC(F)(F)C(F)F)cc1	CYP2C19 inhib 83.5
Cc1onc(-c2c(Cl)cccc2Cl)c1C(=O)N1CCc2ccccc2C1	CYP2C19 inhib 77, CYP2C9 inhib 73
O=C(Nc1ccc(Cl)c(Cl)c1)Nc1nnc(CC2=CCCCC2)s1	none (no result: CYP2C19 activ, CYP2C9 act, CYP2C19 inhib, MRP reversal, CYP2C9 inhib)
CCCCn1c(C)cc(C)c(S(=O)(=O)c2ccccc2C)c1=O	CYP2C19 inhib 53
COc1cc(C2C(C#N)=C(N)Oc3cc(O)ccc32)cc2c1OCO2 (stereo unspecified)	CYP2C19 inhib 93, CYP2C9 inhib 91
CCC(=O)NC(c1ccc([N+](=O)[O-])cc1)c1c(O)ccc2ccccc12 (stereo unspecified)	CYP2C19 inhib 94, CYP2C9 inhib 54 (no result: MRP reversal)
CC(C)c1nc(N2CCN(C(=O)c3ccco3)CC2)c2c3c(sc2n1)CCCC3	CYP2C9 inhib 58
CC(C)C(=O)N1C2CCC1CC(O)(c1ccc(F)cc1)C2 (stereo unspecified)	none
C[N+]1(CCOc2ccc([N+](=O)[O-])cc2)CCOCC1	none (no result: MRP reversal)
O=C(Nc1cccc(Cl)c1)c1ccc(NCC2CCCO2)c([N+](=O)[O-])c1 (stereo unspecified)	none (no result: CYP2C19 activ, CYP2C9 act, CYP2C19 inhib, MRP reversal, CYP2C9 inhib)
Cc1nccn1S(=O)(=O)c1ccc(Br)cc1Br	CYP2C19 inhib 66.3
CCOC(=O)c1c(C#N)c(SCC(=O)Nc2ccc(OC)cc2)nc2c1CN(CC)CC2	CYP2C19 inhib 52, CYP2C9 inhib 98
COc1ccc(CNCCC(c2ccccc2)c2ccc3c(c2)OCO3)cc1 (stereo unspecified)	CYP2C19 inhib 78.9 (no result: MRP reversal)
CCOC(=O)c1c(C=O)c(C)n(Cc2ccc(Cl)cc2)c1C	CYP2C9 inhib 84.3
Cc1csc(NC(=O)CCc2nc3ccccc3s2)n1	CYP2C19 inhib 83
COc1ccc(C)cc1S(=O)(=O)N1CCC(C(=O)N2CCN(C)CC2)CC1	none (no result: CYP2C19 activ, CYP2C9 act, CYP2C19 inhib, MRP reversal, CYP2C9 inhib)
Nn1c(SCC(=O)Nc2ccccc2F)nc2ccccc2c1=O	MRP1 act 8.8
Cc1ccc(-c2csc(NC(=O)CSc3ncn(-c4ccccc4)n3)n2)cc1	CYP2C19 inhib 64, CYP2C9 inhib 67
CN(C)C(=O)Cn1c(SCC(=O)Nc2ccc3c(c2)OCO3)nc2ccccc21	none (no result: CYP2C19 activ, CYP2C9 act, CYP2C19 inhib, CYP2C9 inhib)
Cc1cc(C(F)(F)F)n(-c2nc(C(=O)N/N=C/c3ccc(F)cc3)cs2)n1	CYP2C9 inhib 55.2 (no result: MRP reversal)
COC(=O)c1ccccc1NC(=O)CSc1nnc(-c2ccncc2)o1	CYP2C19 inhib 68
COC(=O)C1=C(C)OC(N)=C(C#N)C1c1cc(C)sc1C (stereo unspecified)	CYP2C19 inhib 88
Clc1ccc(SCCCCn2ccnc2)cc1	CYP2C19 inhib 99.7, CYP2C9 inhib 99.5
COC(=O)C1=C(N)Oc2cc(C)n(Cc3ccco3)c(=O)c2C1c1cccc(Cl)c1 (stereo unspecified)	CYP2C9 inhib 56
O=C(O)C1CC=CCC1C(=O)NCCc1csc(-c2ccccc2)n1 (stereo unspecified)	none (no result: CYP2C19 activ, CYP2C9 act, CYP2C19 inhib, MRP reversal, CYP2C9 inhib)
O=C(Nc1ccc(F)cc1)N1CCN2C(=O)c3ccccc3C12c1ccccc1 (stereo unspecified)	CYP2C19 inhib 51
CCC(CC)C(=O)Nc1cccc(/C(C)=N/NC(=O)c2ccccc2Cl)c1	CYP2C19 inhib 51.3 (no result: MRP reversal)
CC(C)(c1ccccc1)c1ccc(OCCn2cnc3ccccc3c2=O)cc1	none
Cc1nc(/N=C(\N)Nc2ccccc2)nc2ccccc12	none
Oc1ccc(-c2csc(-c3c[nH]c4ccccc34)n2)c(O)c1	none (no result: CYP2C19 activ, CYP2C9 act, CYP2C19 inhib, MRP reversal, CYP2C9 inhib)
CC(=O)c1ccc(OCCCC(=O)Nc2cccc(S(=O)(=O)N(C)C)c2)cc1	none (no result: CYP2C19 activ, CYP2C9 act, CYP2C19 inhib, MRP reversal, CYP2C9 inhib)
CCN(CC)S(=O)(=O)c1cccc2cccnc12	CYP2C9 act 4.8
O=C(c1sc2ccccc2c1Cl)N1CCN(c2ccc(F)cc2)CC1	CYP2C9 act 2.3, CYP2C19 inhib 82 (no result: MRP reversal)
CC(/C=C/c1ccc2c(c1)OCO2)=N/NC(=O)c1cccnc1	none (no result: CYP2C19 activ, CYP2C9 act, CYP2C19 inhib, MRP reversal, CYP2C9 inhib)
Cc1ccc(-c2nn(Cc3ccccc3)cc2/C=C/C(=O)O)cc1C	CYP2C19 inhib 76
CC(=O)N1C(C(=O)O)CSC1c1ccc(C)cc1 (stereo unspecified)	none
CCCCNC(=O)CCSc1ccc(C)cc1	none (no result: CYP2C19 activ, CYP2C9 act, CYP2C19 inhib, MRP reversal, CYP2C9 inhib)
COc1ccc(NS(=O)(=O)Cc2ccccc2Cl)cn1	CYP2C19 inhib 64
CCC1Oc2ccc(C)cc2N(CC(=O)N(Cc2ccc(C)o2)C2CCCC2)C1=O (stereo unspecified)	none (no result: CYP2C19 activ, CYP2C9 act, CYP2C19 inhib, CYP2C9 inhib)
O=C(Nc1ccccc1N1CCOCC1)c1ccccc1NS(=O)(=O)c1ccc(F)c(F)c1	CYP2C9 inhib 81 (no result: MRP reversal)
O=C(Nc1ccc2c(c1)OCCO2)c1ccccc1F	none
Cc1nn(C)cc1C(C(=O)NC1CCCCC1)N(C(=O)Cc1cccs1)c1ccc(Cl)cc1 (stereo unspecified)	none (no result: CYP2C19 activ, CYP2C9 act, CYP2C19 inhib, MRP reversal, CYP2C9 inhib)
Cn1c(=O)oc2cc(S(=O)(=O)NCCc3ccccc3)ccc21	CYP2C19 inhib 80
COc1ccc(C(C)C)cc1S(=O)(=O)n1ccnc1C	none (no result: CYP2C19 activ, CYP2C9 act, CYP2C19 inhib, MRP reversal, CYP2C9 inhib)
Cc1ccc(NC(=O)CCNS(=O)(=O)c2ccc3c(c2)oc(=O)n3C)cc1	none
O=C(c1cccn2c(=O)c3ccccc3nc12)N1CCN(c2ccccn2)CC1	CYP2C9 inhib 59.3
CCOC(=O)C1CCCN(Cc2cc(OC)c(O)c(OC)c2)C1 (stereo unspecified)	none
CCCc1cc(N2CCN(C(=O)c3ccco3)CC2)n2c(nc3ccccc32)c1C#N	CYP2C9 inhib 76.4
O=C1Nc2ccc(S(=O)(=O)NCc3ccccn3)c3cccc1c23	none
O=C(COC(=O)c1cnccn1)c1ccccc1	CYP2C9 inhib 82

Compound activity: PubChem, several laboratories
